Inconclusive results are not listed. Calls of active or inactive are those of the source. Unless noted, calls come from the whole dose curve; as a rule, active = well fitted inhibition curve with a large enough effect; inconclusive = small, poorly fitted or top-dose-only effect; inactive = flat fitted curve, though single readings scatter.
Assays:
[1] = Drug repurposing screens with cells derived from glioblastoma tumor samples (AID 1345199); conditions: GBM patient neurospheres viability, ATP luminescence, 48 h; note: % is set by controls: 0 for no effect and ±100 for the full control effect; nearly all actives have a fitted effect of over 40% in size
Method in brief: (§1)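 Four patient lines of CD133+ GBM neurospheres were screened at several concentrations; hits were retested in those lines plus three slower-growing GBM lines, using 48-hour treatment and ATP-based viability.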

[2] = test system: astro; assay: as above; conditions: viability, ATP luminescence, 48 h; series mostly up to 45.9 µM
Method in brief: as §1

[3] = molecular target: Nuclear receptor subfamily 1 group I member 2 (Rattus norvegicus) (UniProt Q9R1A7); assay: qHTS assay for small molecule activators of the rat pregnane X receptor (rPXR) signaling pathway (AID 651751; call rule not given here; note: 0% is about no effect); conditions: rPXR reporter cells, luciferase (One-Glo), 24 h
Nuclear receptor subfamily 1 group I member 2 (Rattus norvegicus), sequence (Q9R1A7 whole entry, looked up): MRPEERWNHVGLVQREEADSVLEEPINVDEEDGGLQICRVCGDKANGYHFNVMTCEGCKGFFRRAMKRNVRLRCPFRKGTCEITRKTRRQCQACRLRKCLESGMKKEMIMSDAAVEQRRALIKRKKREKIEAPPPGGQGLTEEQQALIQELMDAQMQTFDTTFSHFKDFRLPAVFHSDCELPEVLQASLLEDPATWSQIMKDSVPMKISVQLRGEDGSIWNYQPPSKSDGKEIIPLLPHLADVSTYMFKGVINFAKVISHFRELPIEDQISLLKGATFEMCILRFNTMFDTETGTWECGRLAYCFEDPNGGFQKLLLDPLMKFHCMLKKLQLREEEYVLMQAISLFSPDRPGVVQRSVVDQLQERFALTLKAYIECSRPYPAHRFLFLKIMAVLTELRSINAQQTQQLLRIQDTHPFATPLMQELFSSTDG

[4] = qHTS assay for small molecule activators of the human pregnane X receptor (PXR) signaling pathway (AID 720659; call rule not given here; note: 0% is about no effect); conditions: DPX-2 HepG2 CYP3A4-luciferase, 24 h; series mostly up to 92.3 µM
[5] = at 45.9 µM (top of the series), tumour line B
[6] = at 45.9 µM (top of the series), tumour line D
[7] = at 46.1 µM (top of the series), tumour line C

O=C1c2ccccc2S(=O)(=O)N1CCCCN1CCN(c2ncccn2)CC1
inactive: activity, negative = cell killing [1, 5] 1.94% | activity, negative = cell killing [1, 6] -19.1% | activity, negative = cell killing [1, 7] -25.2% | outcome [2]

Cc1cc(=O)[nH]c(=S)[nH]1
inactive: activity, negative = cell killing [1, 5] -11.2% | activity, negative = cell killing [1, 6] 2.62% | activity, negative = cell killing [1, 7] -26.3% | outcome [2] | max response [3] -6.87% | outcome [4]

CC(=O)Nc1ccc(OCCOCCOc2ccc(NC(C)=O)cc2)cc1
inactive: activity, negative = cell killing [1, 5] -5.83% | activity, negative = cell killing [1, 7] -16.3% | outcome [2]

C[C@H]1COc2c(C3(N)CC3)c(F)cc3c(=O)c(C(=O)O)cn1c23
inactive: activity, negative = cell killing [1, 5] -13.2% | activity, negative = cell killing [1, 7] -15.1% | outcome [2]

O=S1(=O)OC(c2ccc(O)cc2)(c2ccc(O)cc2)c2ccccc21
inactive: activity, negative = cell killing [1, 5] -17.4% | activity, negative = cell killing [1, 6] -14.4% | activity, negative = cell killing [1, 7] 11.5% | outcome [2]

C[N+](C)(C)CC(O)CC(=O)[O-] (stereo unspecified)
inactive: activity, negative = cell killing [1, 5] -2.63% | activity, negative = cell killing [1, 6] -13.3% | activity, negative = cell killing [1, 7] -12.8% | outcome [2]

COc1ccc(C(=O)NCc2ccc(OCCN(C)C)cc2)cc1OC
inactive: activity, negative = cell killing [1, 5] -21.3% | activity, negative = cell killing [1, 6] -4.36% | outcome [2]

CC[N+](CC)(CC(=O)Nc1c(C)cccc1C)Cc1ccccc1
inactive: activity, negative = cell killing [1, 5] -20.4% | activity, negative = cell killing [1, 6] -18.5% | activity, negative = cell killing [1, 7] -28% | outcome [2] | max response [3] 0.531% | outcome [4]

Cc1ccccc1N=Nc1ccc(N=Nc2c(O)ccc3ccccc23)c(C)c1
inactive: activity, negative = cell killing [1, 5] -15.7% | activity, negative = cell killing [1, 6] -2.5% | activity, negative = cell killing [1, 7] -1.06% | outcome [2]

NS(=O)(=O)c1cc(-c2nn[nH]n2)c(NCc2cccs2)cc1Cl
inactive: activity, negative = cell killing [1, 5] 0.416% | activity, negative = cell killing [1, 6] -1.64% | activity, negative = cell killing [1, 7] -29.2% | outcome [2]

Reference: PubChem BioAssay (NCATS)
